Molecules are shown by their SMILES. Inconclusive results are not listed. The source made the active and inactive calls. The call rests on the fitted dose curve; in most records, active means well fitted inhibition curve with a large enough effect; inconclusive means small, poorly fitted or top-dose-only effect; inactive means no such curve, though single readings can be large or run the other way.
On the % scale 0 is the no-effect control and ±100 the full control effect; potency means the concentration at half of the fitted maximal effect.

The target of this assay is Aldehyde dehydrogenase 1A1 (Homo sapiens) (UniProt P00352). Briefly: qHTS for Inhibitors of the Aldehyde Dehydrogenase Family (ALDH1A1) Confirmatory screens (AID 2061316). Further: nearly all actives have a fitted effect of over 65% in size. The following applies: ALDH inhibition qHTS; series mostly up to 47.3 µM; activity change, negative = inhibition: at the top concentration.
Regarding `C=C1C(=O)O[C@@H]2[C@H]1CC(=O)[C@H](C)[C@@](O)(C(=O)/C=C/C)[C@H]2OC(=O)C(C)CC` (some centres undefined), the “activity change, negative = inhibition” value is -10.2% [at 25.5 µM] (inactive).
As for `O=C1NC(=O)C(c2cnc3ccccn23)=C1c1cn2c3c(cccc13)CN(C(=O)N1CCOCC1)CC2`, the Potency was 12.7 µM (active).
Take `CC1(C)C2CCC1(C)C(OC(=O)C(O)(CC(=O)O)CC(=O)O)C2` (centres undefined): the “activity change, negative = inhibition” value is -18.8% [at 25.5 µM] (inactive).
Take `Cc1ccc(CNc2ncnc3ccc(-c4ccc(CO)o4)cc23)o1`: the Potency was 4 µM (active).

Source of the values: PubChem BioAssay (NCATS).
